The list is not random: actives were taken first. Their share in the collection is about 6.2%.
GRIN3A LBD mod: binders of NR3A ligand-binding domain, primary screen, biophysical, differential scanning fluorimetry, uHTS | Glutamate receptor ionotropic, NMDA 3A (GRIN3A) ligand-binding domain | 2.5% of 340,000 active | Tm shift relative to glycine control, % at 25 µM | NR3A LBD differential scanning fluorimetry, Tm shift; 0% = protein alone, 100% = glycine-bound protein;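 active = melting temperature shift of at least 10% of the positive control shift, at one fixed dose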
AI-2 QS modul: Vibrio harveyi AI-2 quorum sensing modulators, primary screen, JMH597 strain, luminescence/OD600 ratio; activity change, % at 7.5 µM; Vibrio harveyi JMH597 AI-2 luminescence/OD600 ratio, 9 h; stronger effect = lower value; strain lacks LuxN and CqsS sensors; 0 = neutral-control median; 0.4% of 300,000 active; AID 2094, 2009; in the data active = activity change below about -75%, passing the limit was not always enough;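 note: luminescence divided by OD600 gain over 9 h not by final OD600 alone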
SUMO Mot1 rescue: yeast Mot1-301 growth rescue at high temperature, primary screen, SUMOylation pathway inhibitor project, S. cerevisiae, ATP luminescence, 38.5C; S. cerevisiae Mot1-301 growth rescue; percent above DMSO median, 100 means doubled; growth rescue, % at 18.8 µM; 1% of 320,000 active; AID 2716, 2010;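 active = every valid replicate shows activation above 250% relative to neutral control wells; inactive = the rest, any valid replicate at or below 250%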;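 note: OY570 slx delta 5 strain wells were the positive control but not used for scaling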
NTR1 agonist: agonists of human NTR1, primary screen, imaging, U2OS cells, beta-arrestin-GFP, high content | AID 493036, 2011 | activation, % at 20 µM | NTR1-U2OS beta-arrestin-GFP spot imaging, agonist mode | 0.17% of 330,000 active;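 active = activation at or above 40% of the spot to cytoplasm intensity ratio, with at least 20 cells analyzed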;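 note: 0% = DMSO without peptide and 100% = 100 nM NTR1 peptide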
Cardio protect: cardioprotection against H2O2-induced cell death, primary screen, uHTS, H9c2 cells, ATPLite luminescence. H9c2 cardiomyocytes, H2O2 injury protection, 2 h. protection from H2O2 cell death, % at 20 µM. 0.63% of 360,000 active;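 active = compounds giving at least 50% protection of heart cells from peroxide-induced death in the single-dose screen, raw or plate-pattern-corrected value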;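 note: 0% = DMSO wells with peroxide and 100% = DMSO wells without peroxide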
AHR act: AHR activators, primary screen, cell-based, luminescence, luciferase reporter, human | Aryl hydrocarbon receptor (Homo sapiens), P35869 | AHR-responsive luciferase reporter cells | activation, % at 5 µM | 2.5% of 320,000 active; in the data active = activation above about 47%;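 note: 0% = vehicle wells and 100% = reference agonist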
Target sequence (P35869 whole entry, looked up): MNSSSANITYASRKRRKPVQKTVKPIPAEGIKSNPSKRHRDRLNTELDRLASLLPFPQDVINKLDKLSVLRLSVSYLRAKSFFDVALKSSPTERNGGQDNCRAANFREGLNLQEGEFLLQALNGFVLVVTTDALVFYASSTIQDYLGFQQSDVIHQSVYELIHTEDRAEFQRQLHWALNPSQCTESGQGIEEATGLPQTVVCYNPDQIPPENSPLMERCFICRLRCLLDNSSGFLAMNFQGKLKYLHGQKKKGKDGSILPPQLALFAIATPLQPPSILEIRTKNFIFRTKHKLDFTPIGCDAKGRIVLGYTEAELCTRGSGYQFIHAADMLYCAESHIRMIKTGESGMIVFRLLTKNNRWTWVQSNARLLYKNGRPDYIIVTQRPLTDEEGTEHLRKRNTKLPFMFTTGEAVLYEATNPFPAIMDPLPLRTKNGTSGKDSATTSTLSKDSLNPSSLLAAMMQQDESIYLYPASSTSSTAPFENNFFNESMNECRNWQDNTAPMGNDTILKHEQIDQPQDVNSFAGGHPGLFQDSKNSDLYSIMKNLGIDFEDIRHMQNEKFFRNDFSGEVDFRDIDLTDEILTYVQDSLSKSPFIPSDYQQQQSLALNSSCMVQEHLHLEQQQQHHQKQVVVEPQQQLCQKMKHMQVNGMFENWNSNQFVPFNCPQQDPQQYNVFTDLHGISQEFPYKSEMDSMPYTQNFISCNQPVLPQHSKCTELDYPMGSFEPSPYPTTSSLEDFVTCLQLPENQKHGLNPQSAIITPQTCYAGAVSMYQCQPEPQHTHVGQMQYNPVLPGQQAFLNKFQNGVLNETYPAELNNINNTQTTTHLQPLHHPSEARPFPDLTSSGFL
* = called active by the depositor; x = no result given; + = active, no number.

SMILES	GRIN3A LBD mod	AI-2 QS modul	SUMO Mot1 rescue	NTR1 agonist	Cardio protect	AHR act
COc1ccc(S(=O)(=O)N2CCCOC2CNC(=O)C(=O)NCCc2ccco2)cc1 (centres undefined)	-1	1	170	-1	-1	20
O=C1S/C(=C\c2ccccc2)C(=O)N1CC(O)Cn1c2ccccc2c2ccccc21 (centres undefined)	0	-7	-18	x	-4	1
COc1ccc(NC(=O)Cn2nnc(-c3ccccc3NS(=O)(=O)c3ccc(OC)cc3)n2)cc1	1	36	-1	6	-5	2
Cc1cc(C)cc(OCC(=O)Nc2ccc3c(c2)C(=O)c2ccccc2C3=O)c1	14*	8	-3	0	10	1
CCOC(=O)c1ccc(S(=O)(=O)N2CCN(C(=O)C3CSC4(C)CCC(=O)N34)CC2)cc1 (centres undefined)	0	x	13	0	-2	-1
Cc1ccc(NP(=O)(c2ccc(N(C)C)cc2NC(=O)c2cccs2)N2CCOCC2)cc1 (centres undefined)	-8	10	2	1	-2	59*
O=C(O)c1[nH]c2ccccc2c1C(c1c(F)cccc1Cl)c1c(C(=O)O)[nH]c2ccccc12	3	33	-18	2	2	4
COc1ccc2[nH]c(=O)c(CN(Cc3cccs3)S(=O)(=O)c3cccc4nsnc34)cc2c1	8	27	x	10	73*	-2
CC(=O)Nc1ccc(NC(=S)NC(=O)c2cc3ccccc3o2)cc1	16*	7	25	4	-4	7
O=C(O)c1ccc(/C=N/Nc2ccc(C(F)(F)F)cn2)cc1	0	25	x	x	6	x
COC(=O)[C@H](CCSC)NC(=O)Nc1cccc(Br)c1	17*	11	-7	-1	3	-3
Cc1ccc2c(c1)N(C(=O)CCC(=O)NCc1cccnc1)CC(C)O2 (centres undefined)	2	28	3	1	-4	7
COc1ccccc1N(C)S(=O)(=O)c1ccc(C(=O)OCC(=O)N(C)c2ccccc2)cc1	-1	-4	-3	5	8	1
O=C(CCN1CCCCC1)c1cccc(Cl)c1	-5	x	x	x	-1	x
CCn1c(O)c(/C=C2\C=Nc3ccccc32)sc1=Nc1ccc(C)cc1	18*	3	-3	2	-6	0
COc1cc(C2Nc3cc(Cl)c(S(N)(=O)=O)cc3S(=O)(=O)N2)cc(OC)c1OC (centres undefined)	1	13	-25	-1	1	1
COc1cc(C=NNc2ccc(S(=O)(=O)Nc3ccccc3C(=O)O)cc2[N+](=O)[O-])ccc1O	19*	x	8	4	-2	0
Cc1cc2nc(CCN(Cc3cccnc3)C(=S)Nc3ccc(F)cc3)[nH]c2cc1C	27*	1	8	3	4	8
O=C(NC(=S)N(Cc1ccccc1)c1ccccn1)C1CC1	17*	0	1	1	1	1
Cc1ccc(O)c(-c2cc(-c3ccccc3[N+](=O)[O-])[nH]n2)c1	-6	50	14	6	-5	25
CC1CCC/C(=N/Nc2nc3ccccc3s2)C1 (centres undefined)	-6	20	-7	0	-20	62*
CC(N=c1ccccn1C(=O)Nc1ccc(F)cc1)c1ccco1 (centres undefined)	1	-7	-21	-1	-1	3
COc1ccc(S(=O)(=O)NCCc2cn3nc(C)c(C)nc3n2)cc1C	-1	4	-5	1	0	1
O=C(C1CCCN(C2CC(=O)N(c3ccc(F)cc3)C2=O)C1)N1CCCC1 (centres undefined)	5	30	198	0	0	x
CC(NC(=O)c1cc2cc(F)ccc2[nH]1)c1ccccc1 (centres undefined)	-1	1	9	2	-10	53*
SMILES	GRIN3A LBD mod	AI-2 QS modul	SUMO Mot1 rescue	NTR1 agonist	Cardio protect	AHR act
O=C(C=Cc1cccs1)c1ccccc1	4	x	x	x	-7	x
O=C(N/N=C/c1nn(-c2ccccc2)cc1-c1ccccc1)c1ccncc1	-16	5	92	8	62*	-2
CCOC(=O)c1c(C)nc2c(C)cccn12	1	8	165	1	-5	0
COc1ccc(-c2cc(C(=O)N(C)Cc3ccccc3F)c3ccccc3n2)cc1OC	-1	22	-22	10	66*	71*
O=C1c2ccccc2C(=O)N1OCCOCCOCCON1C(=O)c2ccccc2C1=O	2	14	-14	2	-7	8
O=C1OC(c2ccc(Cl)cc2)=N/C1=C\C=C\c1ccco1	3	16	-4	1	10	0
Cc1ccccc1Nc1nnc(SCC(=O)c2c(N)n(C3CC3)c(=O)[nH]c2=O)s1	1	x	x	0	-1	x
COc1cccc(N2CC(O)=C(c3nc4ccccc4s3)C2=N)c1	-2	22	10	0	-1	57*
O=[N+]([O-])c1ccc(N/N=C/c2sc(N3CCOCC3)nc2-c2ccccc2)c(S(=O)(=O)Nc2ccccc2Cl)c1	7	x	x	x	-15	x
CCN(C(=O)COC(=O)CNC(=O)c1ccc2ccccc2c1)c1c(N)n(Cc2ccccc2)c(=O)[nH]c1=O	2	x	x	x	11	x
O=c1cc(-c2ccccc2)oc2ccc(Cl)cc12	14*	x	x	x	-1	x
COc1ccc2[nH]cc(CCn3ccc(O)c(C/C=C/c4ccccc4)c3=O)c2c1	13*	-14	-12	-1	-8	6
O=c1oc2ccccc2cc1-c1cn2ccccc2n1	1	3	-11	-2	-22	76*
CCC(=NOCc1ccccc1)C(=O)NNS(=O)(=O)c1ccc(C)cc1	-3	x	x	x	-3	x
COc1ccc(Nc2cc(Nc3ccc(OC)cc3)ncn2)cc1	16*	11	1	-1	-4	4
CCCN=CC1=C(O)CC(c2ccccc2)CC1=O (centres undefined)	391*	-12	79	-1	-2	0
C[C@H](NC(=O)c1[nH]cnc1C(=O)Nc1ccc(CNC(=O)OC(C)(C)C)cc1)C(=O)OC(C)(C)C	-10	3	-17	36	22	6
Cc1ccc2[nH]c(O)c(N=Nc3ccccc3[N+](=O)[O-])c2c1	1	x	x	x	-5	x
COc1ccc2cc(C(=O)Nc3ccc(F)cc3)sc(=O)c2c1OC	21*	21	2	0	2	-2
COc1ccc(Oc2c(C=O)c3ccccc3n2C)cc1	1	5	-18	3	-3	3
COc1ccc(NC(C)=O)c([N+](=O)[O-])c1[N+](=O)[O-]	14*	x	x	x	8	x
COc1cccc(C(NC(C)=O)c2nc(-c3ccccc3)cs2)c1 (centres undefined)	x	x	x	x	5	x

Source: PubChem BioAssay (several laboratories)
